The list is not random: actives were taken first. Their share in the collection is about 0.5%.
E coli growth-1 = E. coli V3065 growth inhibition, primary screen, counter-screen for AddAB inhibitor project, absorbance, OD600 | 18 h | inhibition, % at 11.9 µM | actives 0.27% (n = 330,000);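 active = inhibition above the campaign's mean inhibition across all tested compounds plus 3 SD, cut at about 9.9% in these data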;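 also: uninfected addAB+ strain grown without phage in ampicillin broth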
E coli growth-2 = E. coli growth inhibition, primary screen, OD600; OD600 absorbance (test concentration not listed); actives 0.21% (n = 330,000); Escherichia coli growth, 23 h; hits give low values;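 active = OD600 absorbance below the run mean of sample wells minus 3.6 SD, in any replicate, cut at about 0.56 in these data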
Tat export inh = E. coli Tat export inhibitors, primary screen, MC4100, TorA-mCherry reporter, fluorescence, single point | inhibition, % at 10 µM | actives 0.036% (n = 340,000);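 active = mean replicate inhibition at least 50% and at least half of replicates individually reaching 50%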;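 also: exported cargo escapes ClpAP degradation while cytoplasmic cargo is degraded and loses fluorescence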
phage Ecoli inh = growth loss of phage-infected E. coli, primary screen, RecBCD inhibitor project, absorbance, with phage, HTS. inhibition, % at 11.9 µM. actives 0.26% (n = 360,000); in the data active = inhibition above about 11%
AddAB inh = growth inhibition of E. coli expressing H. pylori AddAB, primary screen, AddAB inhibitor project, absorbance | inhibition, % at 11.9 µM | actives 0.29% (n = 330,000) | AID 435030, 2010; in the data active = inhibition above about 12%
AddAB conf = growth loss of phage-infected E. coli expressing H. pylori AddAB, confirmation, AddAB inhibitor project, absorbance, E. coli V3065, T4 phage, triplicate; shares compounds with AddAB inh; actives 64% (n = 880); inhibition, % at 11.9 µM; AID 488942, 2010; OD; T4 phage with gene 2 nonsense mutations;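 active = mean inhibition above a set limit taken from the earlier primary screen, cut at about 13% in these data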;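 also: higher means less bacterial growth since AddAB block lets phage replicate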
RecBCD counter = growth loss of RecBCD+ E. coli with mutant T4 phage, counter-screen for AddAB inhibitor project, absorbance, V66 E. coli | shares compounds with AddAB inh | OD growth | inhibition, % at 11.9 µM | actives 73% (n = 880);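 active = mean inhibition above the mean of solvent-only control wells plus 3 SD, cut at about 4% in these data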;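 also: optical density read after an 18 h incubation at 37 °C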
Bact viability = bacterial viability inhibition counter-screen, confirmation, counter-screen for AddAB inhibitor project, absorbance; inhibition, % at 11.9 µM; absorbance (AddAB counterscreen); actives 35% (n = 880); shares compounds with AddAB inh; AID 488956, 2010; in the data active = inhibition above about 25%
RecBCD conf = growth loss of phage-infected RecBCD+ E. coli, confirmation, RecBCD inhibitor project, absorbance, E. coli V66, T4 gene 2 phage. shares compounds with phage Ecoli inh. inhibition, % at 11.9 µM. E. coli V66 + T4 2- phage, growth OD. AID 651982, 2013. actives 45% (n = 890);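 active = mean inhibition over triplicates exceeding the hit threshold derived in the original primary screen, cut at about 11% in these data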
Ecoli viability = E. coli viability inhibition, counter-screen for RecBCD inhibitor project, absorbance, high throughput; actives 29% (n = 890); absorbance (OD) growth; inhibition, % at 11.9 µM; shares compounds with phage Ecoli inh; AID 651983, 2013; in the data active = inhibition above about 20%;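 also: E. coli strain V66 grown with compound alone and no phage infection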
AddAB phage OD = growth loss of phage-infected AddAB-carrying E. coli, confirmation, counter-screen for RecBCD inhibitor project, absorbance, E. coli V3065, T4 phage. shares compounds with phage Ecoli inh. actives 45% (n = 890). inhibition, % at 11.9 µM. E. coli expressing H. pylori AddAB + T4 phage, OD growth; gene 2 mutant T4, recBCD-deleted host. AID 651984, 2013;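 active = mean inhibition above the solvent-only control wells' mean plus 3 SD, cut at about 22% in these data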;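 also: higher means less bacterial growth from phage killing when AddAB is blocked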
Large screens that a line does not name were inactive (follow-up assays come after a bar, where shown).

O=c1c2ccc(Cl)cc2nc(-c2cccc(C(F)(F)F)c2)n1O	E coli growth-1 11.0, phage Ecoli inh 11.3, AddAB inh 12.3 | AddAB conf inactive | RecBCD counter 7.9 | Bact viability inactive | RecBCD conf inactive | Ecoli viability inactive | AddAB phage OD inactive
O=C(Nc1cccnc1)c1ccc([N+](=O)[O-])o1	E coli growth-1 96, E coli growth-2 0.41, phage Ecoli inh 20, AddAB inh 97 | AddAB conf 98 | RecBCD counter 20 | Bact viability 91 | RecBCD conf 13 | Ecoli viability inactive | AddAB phage OD 101
O=C(NC(CO)C(O)c1ccc([N+](=O)[O-])cc1)C(Cl)Cl (stereo unspecified)	E coli growth-1 85, E coli growth-2 0.06, phage Ecoli inh 73, AddAB inh 79 | AddAB conf 87 | RecBCD counter 84 | Bact viability 86 | RecBCD conf 79 | Ecoli viability 79 | AddAB phage OD 74
COc1c(N2C[C@@H]3CCCN[C@@H]3C2)c(F)cc2c(=O)c(C(=O)O)cn(C3CC3)c12	E coli growth-1 101.9, Tat export inh 106.0, phage Ecoli inh 98.2, AddAB inh 100.3 (no result: E coli growth-2) | AddAB conf 101.9 | RecBCD counter 101.9 | Bact viability 101.8 | RecBCD conf 102.6 | Ecoli viability 104.6 | AddAB phage OD 103.8
O=C(NNC(=O)c1ccc([N+](=O)[O-])o1)c1ccccc1	E coli growth-1 86, E coli growth-2 0.35, phage Ecoli inh 26, AddAB inh 68 | AddAB conf 103 | RecBCD counter 23 | Bact viability 70 | RecBCD conf 18 | Ecoli viability 21 | AddAB phage OD 102
CC(CCC(C)OC1OC(C)C(O)CC1O)OC1OC(C)C(O)CC1O (stereo unspecified)	none (no result: E coli growth-1, Tat export inh, phage Ecoli inh, AddAB inh)
CC1CCN(c2ccccc2NC(=O)c2ccc([N+](=O)[O-])o2)CC1	none
COc1ccc(Nc2nnc(SCc3cn4c(C)cccc4n3)s2)cc1	E coli growth-1 15.7, phage Ecoli inh 14.3, AddAB inh 16.3 | AddAB conf 16.3 | RecBCD counter 12.2 | Bact viability inactive | RecBCD conf 13.0 | Ecoli viability inactive | AddAB phage OD inactive
Cc1ccc(C=NNc2cn[nH]c(=O)n2)o1	none (no result: E coli growth-1, Tat export inh, phage Ecoli inh, AddAB inh)
CCC(C)C1CN(C(C)CN2CCCC2CN2C(N)=NCC2Cc2ccccc2)C(=N)N1CCc1ccc(Cl)c(Cl)c1 (stereo unspecified)	none (no result: E coli growth-1, Tat export inh, phage Ecoli inh, AddAB inh)
CCN(CC)c1ccc(/C=N/NC(=S)NCc2ccccc2)c(O)c1	E coli growth-1 15.4, phage Ecoli inh 13.5, AddAB inh 12.4 (no result: E coli growth-2) | AddAB conf inactive | RecBCD counter 14.0 | Bact viability inactive | RecBCD conf inactive | Ecoli viability inactive | AddAB phage OD inactive
CC(=O)c1cn(CC(=O)Nc2ccc(C)cc2)c2ccccc12	E coli growth-1 11, phage Ecoli inh 11, AddAB inh 14 | AddAB conf inactive | RecBCD counter inactive | Bact viability inactive | RecBCD conf inactive | Ecoli viability inactive | AddAB phage OD inactive
O=C(O)c1ccccc1O	none
CCCOc1ccc(C(=O)NC(=S)N2CCN(c3ncc4c(=O)c(C(=O)O)cn(CC)c4n3)CC2)cc1	none (no result: E coli growth-1, E coli growth-2, Tat export inh, AddAB inh)
O=C1c2ccccc2NC(c2ccc(-c3ccc(F)cc3)o2)N1O (stereo unspecified)	none (no result: E coli growth-2)
CC(C)Nc1ccc(Nc2ccnc3cc4ccccc4cc23)cc1	none
CCn1cc(C(=O)O)c(=O)c2ccc(C)nc21	E coli growth-1 82, E coli growth-2 0.063, phage Ecoli inh 82, AddAB inh 98 | AddAB conf 94 | RecBCD counter 33 | Bact viability 90 | RecBCD conf 45 | Ecoli viability 78 | AddAB phage OD 99
CN1CCN(Cc2cc(COCc3ccccc3)c3cccnc3c2O)CC1	none (no result: E coli growth-2)
CCOC(=O)[C@@H]1[C@H]2COc3cc(OC)ccc3[C@H]2N2C(=O)N(c3ccc(C(F)(F)F)cc3)C(=O)[C@]12C	phage Ecoli inh 15.2, AddAB inh 14.1 (no result: E coli growth-2) | AddAB conf inactive | RecBCD counter 8.4 | Bact viability inactive | RecBCD conf inactive | Ecoli viability inactive | AddAB phage OD inactive
O=C(O)CCCNC(=O)C(=Cc1ccccc1F)NC(=O)c1ccccc1	none (no result: E coli growth-1, Tat export inh, phage Ecoli inh, AddAB inh)
CCn1c(CCc2ccccc2)n[nH]c1=S	none
Nc1[nH]c(=O)ncc1F	E coli growth-1 19, phage Ecoli inh 29, AddAB inh 28 | AddAB conf 45 | RecBCD counter 20 | Bact viability 44 | RecBCD conf 32 | Ecoli viability 24 | AddAB phage OD 52
Cc1cc(-c2n[nH]c(=S)n2N=C/C=C/c2ccccc2)n[nH]1	none (no result: E coli growth-1, Tat export inh, phage Ecoli inh, AddAB inh)
Cn1nc(C(=O)NCC(=O)Nc2ccc(F)c(F)c2)ccc1=O	phage Ecoli inh 11 (no result: E coli growth-1, E coli growth-2, Tat export inh, AddAB inh) | RecBCD conf inactive | Ecoli viability inactive | AddAB phage OD inactive
O=c1cnnc(NN=Cc2c[nH]c3ccccc23)[nH]1	none (no result: E coli growth-1, Tat export inh, phage Ecoli inh, AddAB inh)
